Rv3671c protease – Rv3671c (M. tuberculosis) protease inhibition; P9WHR9; inhibition, % at 5.96 µM; hit rate 0.048% among 320,000; in the data active = inhibition above about 38%;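 also: extracellular domain of Rv3671c used as enzyme; 0% = enzyme with DMSO and 100% = no enzyme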
Mtb bLac sens – beta-lactam sensitization of Mtb H37Rv; hit rate 0.27% among 330,000; inhibition, % at 25 µM; M. tuberculosis H37Rv growth with meropenem, percent inhibition; AID 434955;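 also: growth measured after seven days incubation then overnight dye step; 0% = bacteria only wells and 100% = bacteria with antibiotic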
FadD28 binding – inhibitors of Mycobacterium tuberculosis FadD28 bisubstrate binding | FadD28 bisubstrate probe binding, fluorescence polarization | inhibition, % at 12.5 µM | hit rate 0.22% among 360,000 | AID 588549; in the data active = inhibition above about 8.5%, passing the limit was not always enough; inconclusive = no clear call, values can overlap the other calls
Mtb UGM inh – inhibitors of M. tuberculosis UDP-galactopyranose mutase | P9WIQ1 | hit rate 0.06% among 320,000 | inhibition, % at 10 µM | AID 504406 | purified UGM, fluorescence polarization probe displacement; in the data active = inhibition above about 10%, passing the limit was not always enough; inconclusive = no clear call, values can overlap the other calls
Target sequence (P9WIQ1 whole entry, looked up): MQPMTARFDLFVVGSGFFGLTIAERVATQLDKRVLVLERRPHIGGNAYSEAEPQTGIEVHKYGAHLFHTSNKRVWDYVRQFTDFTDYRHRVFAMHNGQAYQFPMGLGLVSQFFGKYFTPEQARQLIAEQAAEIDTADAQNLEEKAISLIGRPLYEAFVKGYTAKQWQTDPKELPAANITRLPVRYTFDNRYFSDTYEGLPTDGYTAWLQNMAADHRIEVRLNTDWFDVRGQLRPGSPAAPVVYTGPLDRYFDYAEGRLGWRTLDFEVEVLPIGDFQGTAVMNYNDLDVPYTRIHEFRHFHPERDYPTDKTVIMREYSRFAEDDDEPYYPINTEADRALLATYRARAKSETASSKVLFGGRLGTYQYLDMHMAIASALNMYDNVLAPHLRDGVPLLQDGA
Vc quorum ag-1 – induces V. cholerae light production without autoinducers | V. cholerae BH1578 lux reporter, luminescence, 6 h | hit rate 0.16% among 350,000 | activation, % at 18.7 µM; in the data active = activation mostly above about 9.7%, no sharp cut-off; inconclusive = no clear call, values can overlap the other calls; inactive = mostly below about 3.7%
PrP 5UTR inh – inhibition of PrP 5' UTR reporter expression; inhibition, % (test concentration not listed); hit rate 0.35% among 340,000; AID 488862; cell-based PrP 5' UTR mRNA reporter, plate reader; in the data active = inhibition above about 52%; also: 0 = median of the neutral control wells
PrP 5UTR single – prion 5' UTR mRNA inhibition, cherry-pick retest; shares compounds with PrP 5UTR inh; cell-based prion protein 5' UTR reporter, plate reader; inhibition, % at 2.5 µM; hit rate 48% among 1,100; in the data active = inhibition above about 54%; inconclusive = no clear call, values can overlap the other calls
DNA intercal FP – intercalates into DNA, flagged in counter-screen; shares compounds with Mtb UGM inh; acridine orange-DNA binding, fluorescence polarization; AC50, µM; hit rate 60% among 35;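 active = fitted AC50 no greater than ten times the top concentration tested, cut at about 17 µM in these data; inconclusive = flat fit with 30 to 70% signal change, or an unreliable fit; inactive = AC50 beyond ten times the top concentration tested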
Vc quorum ag-2 – quorum light induction in BH1578 reporter strain; shares compounds with Vc quorum ag-1; V. cholerae BH1578 lux reporter, luminescence, 6 h; activation, % at 50 µM; 620 tested, under 10 active; AID 602243
HeLa 24h tox – kills HeLa cells within 24 hours; shares compounds with Vc quorum ag-1; HeLa viability, CellTiter-Glo ATP luminescence; activity change, negative = cytotoxicity, % at 35 µM; 25 tested, under 10 active; AID 624140;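 active = signal drop with fitted half-maximal concentration at or below twice the highest valid dose; inconclusive = flat curve with 30 to 70% loss, or poor fit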
An asterisk follows results filed as active; i = inactive; ? = inconclusive; . = not tested or not shown; + = active, no number. An excerpt weighted towards active compounds, which were near 0.76% of everything screened. Unless noted, no rule for the calls is given here.

SMILES | Rv3671c protease | Mtb bLac sens | FadD28 binding | Mtb UGM inh | Vc quorum ag-1 | PrP 5UTR inh | Vc quorum ag-2 | others
CC1CCCN(C(=O)c2ccc3c(=O)n(Cc4ccc5c(c4)OCO5)c(=S)[nH]c3c2)C1 (stereo not drawn) | -5 | 2 | 0 | 0 | 2 | -7 | 4
CCOC(=O)c1cccc(NC(=O)/C=C/c2ccc3c(c2)OCO3)c1 | -18 | 47 | -8 | -1 | 0 | 60* | . | PrP 5UTR single=22
Cc1cc(C(=O)COC(=O)C2=COCCO2)c(C)n1-c1ccccc1 | -4 | 69 | -4 | -1 | -1 | 82* | . | PrP 5UTR single=86*
CCCOc1ccc(OCCSc2nnc(N)s2)cc1 | -17 | 2 | -3 | 3 | -7 | -9 | .
COC(=O)c1cc(S(=O)(=O)N2CCN(c3ccc([N+](=O)[O-])cc3)CC2)c[nH]1 | -6 | -1 | -1 | 3 | 0 | -27 | .
CC1CCN(c2ccccc2NC(=O)c2cc3ccccc3o2)CC1 | -11 | 82 | 0 | 0 | 97* | 1 | 0
O=C(Oc1nsnc1N1CCCCC1)N1CCOCC1 | 6 | 0 | -4 | -2 | 13 | -26 | 0
NC(=O)c1ncn([C@@H]2O[C@H](CNS(=O)(=O)c3cc4ccccc4s3)[C@@H](O)[C@H]2O)n1 | . | . | -5 | . | 0 | -10 | .
COc1ccc(Cc2nn[nH]n2)cc1 | 0 | -3 | -1 | -1 | 7.6* | -7 | 0
CCCCNC(=O)CCCCn1c(=S)[nH]c2c([nH]c3ccc(OC)cc32)c1=O | -6 | 2 | -1 | 0 | i | -47 | .
CCCCCC/C(C)=C1/SC(=S)NC1=O | -8 | 10 | -9 | -2 | -6 | -28 | .
COc1ccc(N2CCN(S(=O)(=O)c3c(C(=O)N4CCOCC4)c(C)n(C)c3C)CC2)cc1 | -4 | -21 | -3 | 0 | i | -13 | .
COc1cc(SC)ccc1C(=O)OCC(=O)NC1CCCC1 | 7 | 5 | -1 | 4 | 741* | -42 | i
O=C(O)CN1CCN(Cc2ccc(F)cc2Cl)C1=O | 3 | 4 | -3 | 0 | 12 | . | 0
Cc1cccc(-c2noc(-c3ccccc3C(=O)NCC3CCCO3)n2)c1 (stereo not drawn) | 4 | 4 | 1 | -2 | 14 | -27 | -1
COc1ccccc1N1CCN(C(=O)COc2ccc(S(=O)(=O)NC(C)C)cc2)CC1 | 10 | 0 | 0 | 2 | 0 | 0 | .
NS(=O)(=O)c1ccc(CCNC(=O)CSc2nc3ccccc3c(=O)n2CCC(=O)N2CCCCC2)cc1 | -13 | -3 | 0 | -4 | 0 | -18 | .
O=C(CN1C(=O)c2ccccc2S1(=O)=O)c1ccccc1 | 6 | -8 | -1 | -1 | i | 32 | .
Cc1c(Cc2ccccc2)sc(/N=C/c2ccc3ccccc3c2)c1C(N)=O | -1 | -10 | -1 | -1 | -1 | 60* | . | PrP 5UTR single=95*
Cc1cnc(C(=O)OCC(=O)NC(=O)NC(C)C)cn1 | 2 | -4 | 0 | -1 | 33* | -3 | 0
COc1ccc(S(=O)(=O)N2CCOCC2)cc1NC(=O)CSc1nnc(C2CC2)n1C1CC1 | 0 | -3 | -2 | -1 | 41* | -12 | 1
Cc1ccc(Cl)cc1N1CCN(C(=O)C2CCN(S(C)(=O)=O)CC2)CC1 | -11 | -7 | -1 | 6 | -1 | -29 | . | DNA intercal FP=>35
Cc1nn(C)c(C)c1N1C(=O)c2cccc3c(N)ccc(c23)C1=O | 11 | -17 | 4 | 68* | i | -22 | . | DNA intercal FP=6.1*
CCCOc1ccc(-c2nc(OC)c3ccccc3n2)cc1 | -2 | 98 | -1 | -2 | 25* | -66 | 0
O=C1CCN2C=Nc3cccc4ccc1c2c34 | -11 | -2 | 1 | 39* | i | -2 | . | DNA intercal FP=13*
SMILES | Rv3671c protease | Mtb bLac sens | FadD28 binding | Mtb UGM inh | Vc quorum ag-1 | PrP 5UTR inh | Vc quorum ag-2 | others
O=C(CCn1c(=S)oc2ccccc21)Nc1ccccc1Br | 9 | -6 | -5 | 0 | -1 | -11 | .
CCOC(=O)C1CCCN(C(=O)c2cc3c(OC)c(OC)c(OC)cc3[nH]2)C1 (stereo not drawn) | 0 | -8 | -1 | -2 | 17* | -4 | 0
CC(=O)Nc1ccc(-c2cn3ccsc3n2)cc1 | -7 | -8 | -1 | 2 | i | -60 | . | DNA intercal FP=>35
CCOc1ccc(CCNC(=O)COC(=O)Cc2ccc(F)cc2)cc1OCC | 1 | -9 | -2 | -2 | 14 | -13 | 3
COc1ccc(CNC(=O)c2ccc(Cl)c(S(=O)(=O)N3CCOCC3)c2)cc1OC | -1 | 5 | -1 | -1 | 57* | -16 | 0
CCc1ccc(C(=O)OCC(=O)NC2CCCC2)cc1 | -8 | -1 | -1 | 1 | . | -16 | i
COc1ccc(N(CC(=O)Nc2ccccc2C(F)(F)F)C2=NC3CS(=O)(=O)CC3S2)cc1 (stereo not drawn) | -2 | -7 | -2 | 1 | 0 | -14 | .
Cc1occc1-c1nnc(SCC(=O)NCc2cccs2)n1-c1ccc(F)cc1 | -5 | 9 | -4 | -2 | 14 | -17 | 0
N/C(=N\OC(=O)c1ccc(=O)n(Cc2ccccc2)c1)c1ccccn1 | -8 | 4 | -2 | 2 | -1 | -15 | .
O=C(NCc1ccccn1)c1ccc(CS(=O)(=O)Cc2ccc(Cl)cc2)o1 | 10 | -8 | -3 | 0 | 15* | -9 | 0
Cc1ccc(OCCNC(=O)c2cccc(C)c2)cc1 | 0 | -2 | 0 | 4 | + | -7 | 601 | HeLa 24h tox=6
O=c1c2ccccc2ncn1-c1ccc(Cl)cc1[N+](=O)[O-] | 16 | -3 | 1 | -2 | 0 | -11 | .
Cc1ccccc1OCC(=O)OCC(=O)N1CCc2ccccc21 | . | . | -4 | . | 5 | 3 | .
CC(=O)c1cccc(NC(=O)C(C)Sc2nnc3ccccn23)c1 (stereo not drawn) | . | . | -3 | . | -5 | . | .
CC1CCCC(C)N1CCNC(=O)CCc1nnc2n(Cc3ccccc3)c(=O)c3ccccc3n12 (stereo not drawn) | -6 | 6 | -1 | -3 | 0 | -3 | .
Cc1nc(Nc2ccncc2)c2oc3ccccc3c2n1 | -4 | 26 | 0 | 3 | -1 | -6 | .
COC(=O)c1ccccc1NC(=O)Cn1cc2c(n1)CCC(C)C2 (stereo not drawn) | -1 | -10 | -1 | -1 | 30* | -13 | 28
CCN(CCNC(=O)C1CCCN(S(=O)(=O)CC)C1)c1ccccc1 (stereo not drawn) | 2 | -5 | -1 | 0 | 12 | -24 | 0
CC(C)(C)C1(C)OC(=O)C(=Cc2ccc(OCC(=O)Nc3ccccc3)cc2)C(=O)O1 (stereo not drawn) | 2 | -6 | -1 | 1 | 0 | -23 | . | DNA intercal FP=>35
Nc1nc(SCc2nc3sc4c(c3c(=O)[nH]2)CCCC4)n[nH]1 | -9 | 3 | -1 | -2 | 31* | -49 | 1
